This is part of a sample that, as a whole, favours compounds with a hit. Of some 83,000 tested, about 20% had one in any assay.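 Step 1: grow cells in 96-well plates. Step 2: add test compound at a single concentration. Step 3: incubate 48 h. Step 4: record percent growth.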 Calls of active or inactive are those of the source. The calls were made as follows: active = growth percent below 10; inactive = the rest.
Experiments:
Experiment in all cases: NCI-60 one-dose screen, 48 h (100 = growth as untreated, 0 = no growth, -100 = all killed)
Details in all cases: 10 µM unless noted
[1] = tested on: NCI-H23 lung
[2] = tested on: NCI-H322M lung
[3] = tested on: HOP-62 NSCLC
[4] = tested on: NCI-H460 lung
[5] = tested on: HOP-92 NSCLC
[6] = tested on: NCI-H522 lung
[7] = tested on: A549/ATCC NSCLC
[8] = tested on: 786-0 renal
[9] = tested on: COLO 205 colon
[10] = tested on: DU-145 prostate
[11] = tested on: K-562 leukemia
[12] = tested on: MALME-3M melanoma
[13] = tested on: MDA-MB-231 breast
[14] = tested on: RXF 393 renal
[15] = tested on: SF-268 CNS
[16] = tested on: SF-295 CNS
[17] = tested on: SF-539 CNS
[18] = tested on: UACC-257 melanoma
[19] = tested on: M14 melanoma
[20] = tested on: HCT-15 colon

Measured: growth

Clc1ccc(COc2ccc(Nc3ncnc4onc(-c5ccccc5)c34)cc2)cc1
inactive: [1] 87.1% | [2] 82.8% | [3] 91.2% | [4] 61% | [5] 82.9% | [6] 71.3% | [7] 82.8% | [8] 90.7% | [9] 93.5% | [10] 72.7% | [11] 89.9% | [12] 92.7% | [13] 76.5% | [14] 95.5% | [15] 89.2% | [16] 93.7% | [17] 97% | [18] 85.6% | [19] 76% | [20] 84.2%

COc1ccc(S(=O)(=O)N(Cc2ccc3c(n2)C=CC(C)(C)O3)C2CCC2)cc1OC
active: [1] -14.5% | [2] -20.1% | [3] 1.37% | [4] 1.79% | [5] -19.6% | [6] -27.7% | [7] -2.9% | [8] -26.5% | [9] 0.159% | [10] -8.1% | [11] 7.07% | [12] -36.9% | [13] 3.21% | [14] -20.2% | [15] -9.29% | [16] -43.3% | [17] 0.455% | [18] -13.9% | [19] -59.1%
inactive: [20] 13.5%

Nc1ccccc1-c1ccc(-c2ccc(Cl)cc2)c2c1[nH]c1ccccc12
active: [5] 7.99%
inactive: [1] 77% | [2] 64% | [3] 79.5% | [4] 88.6% | [6] 73.5% | [7] 67.9% | [8] 76.5% | [9] 78.5% | [10] 75.9% | [11] 58.9% | [12] 90.2% | [13] 62.2% | [14] 53.4% | [15] 64.8% | [16] 88.2% | [17] 86.3% | [18] 81% | [19] 49.3% | [20] 73.2%

S=C1NC2(c3ccccc3)CCC(=S)N2c2ccccc21 (stereo not given)
inactive: [1] 103% | [2] 95.8% | [3] 98.2% | [4] 108% | [5] 99.1% | [6] 90.7% | [7] 101% | [8] 104% | [9] 117% | [10] 115% | [11] 93.6% | [12] 99.5% | [13] 90.9% | [14] 116% | [15] 102% | [16] 107% | [17] 107% | [18] 110% | [19] 103% | [20] 102%

COC(=O)C1=Nc2ccc(F)cc2/C1=C/c1sc(=S)[nH]c1O
inactive: [1] 28.6% | [2] 29% | [3] 18.6% | [5] 22.9% | [7] 17.7% | [10] 11.9% | [12] 60.8% | [13] 16.8% | [14] 30.4% | [15] 13.1% | [16] 13.8% | [18] 45.9% | [20] 10.7%
active: [4] 3.2% | [6] -33.3% | [8] 9.99% | [9] -2.37% | [11] 8.26% | [17] -26.6% | [19] 2.31%

NNC(=O)CNC(=O)Nc1n[nH]c(=S)s1
inactive: [1] 100% | [2] 103% | [3] 100% | [4] 105% | [5] 91.7% | [6] 88.7% | [7] 105% | [8] 103% | [9] 107% | [10] 107% | [11] 90.3% | [12] 87% | [13] 112% | [14] 124% | [15] 107% | [16] 94% | [17] 109% | [18] 99.9% | [19] 93.5% | [20] 109%

Oc1[nH]c2ccccc2c1N=Nc1nnc2n1N=C(c1ccccc1)CS2
inactive: [1] 70% | [2] 104% | [3] 46.1% | [4] 83.3% | [5] 64.7% | [6] 43.6% | [7] 69.1% | [8] 82% | [9] 105% | [10] 84.1% | [11] 77.7% | [12] 103% | [13] 88.6% | [14] 82.4% | [15] 69.1% | [16] 99.9% | [17] 82.6% | [18] 79.6% | [19] 99.1% | [20] 105%

O=C1NC(=S)NC(=O)C1=Cc1cn(Cc2cn(Cc3cccc4ccccc34)nn2)c2ccccc12
inactive: [1] 88% | [2] 93.7% | [3] 94.9% | [4] 89.4% | [5] 102% | [6] 97.2% | [7] 106% | [8] 115% | [9] 114% | [10] 105% | [11] 121% | [12] 86.5% | [13] 87.6% | [14] 84.6% | [15] 95.4% | [16] 98.4% | [17] 96.3% | [18] 103% | [19] 95% | [20] 100%

O=C1OC(c2ccccc2)(c2ccccc2)c2ccsc21
inactive: [1] 113% | [2] 90.7% | [3] 117% | [4] 98.8% | [5] 87.1% | [6] 92.6% | [7] 101% | [8] 103% | [9] 121% | [10] 104% | [11] 87% | [12] 87.2% | [13] 100% | [14] 114% | [15] 97.3% | [16] 97.2% | [17] 98.9% | [18] 103% | [19] 106% | [20] 95.2%

c1ccc2cc3c(Nc4ccc(N5CCOCC5)cc4)ccnc3cc2c1
inactive: [1] 95% | [2] 111% | [3] 100% | [4] 86.5% | [5] 104% | [6] 97.5% | [7] 85% | [8] 91.6% | [9] 106% | [10] 97.2% | [11] 72.7% | [12] 98.1% | [13] 91.3% | [14] 92% | [15] 87.6% | [16] 98% | [17] 92.4% | [18] 108% | [19] 99.9% | [20] 91.1%

CCn1c(SCC(=O)Nc2cc(C(F)(F)F)ccc2Cl)nc2ccccc2c1=O
inactive: [1] 70.9% | [2] 78.8% | [3] 64.2% | [4] 28.6% | [6] 50.7% | [7] 50.5% | [8] 56.4% | [9] 52.6% | [10] 38.2% | [14] 44.4% | [15] 32.6% | [16] 67.3% | [17] 69.1% | [20] 36.7%
active: [5] 9.17% | [11] -46.2% | [12] -15.6% | [13] -25.6% | [18] -32% | [19] -67%

CCOc1cc2c(cc1OCC)C(c1cc(C)c(O)c(C)c1)NCC2 (stereo not given)
inactive: [1] 100% | [2] 92.2% | [3] 107% | [4] 100% | [5] 88.5% | [6] 91% | [7] 95.5% | [8] 94.3% | [9] 106% | [10] 111% | [11] 78.6% | [12] 99.1% | [13] 95.7% | [14] 99.4% | [15] 103% | [16] 93.1% | [17] 109% | [18] 94.3% | [19] 98.5% | [20] 91.2%

O=c1oc2ccc(F)cc2c(=O)n1-c1ccc(F)cc1F
inactive: [1] 11.4% | [2] 36.7% | [3] 30.5% | [4] 14.7% | [7] 15.2% | [8] 73.1% | [9] 93.9% | [10] 28.3% | [11] 15.7% | [13] 51.1% | [14] 33.5% | [15] 15% | [16] 37.9% | [17] 18.5% | [18] 17.5% | [19] 29% | [20] 23.3%
active: [5] -29% | [6] -8.1% | [12] -6.02%

O=c1oc2ccc(F)cc2c(=O)n1-c1ccc(I)cc1F
active: [1] 2.97% | [2] 8.02% | [3] -3.36% | [4] 3.08% | [5] -17.6% | [6] -15.8% | [7] 5.88% | [8] 0.0953% | [11] 7.88% | [12] -22.1% | [13] -25.4% | [14] -1.5% | [16] -40% | [17] 3.66% | [18] -14.8% | [19] 3.58% | [20] 5.2%
inactive: [9] 53.9% | [10] 14.8% | [15] 12.2%

O=Cc1c(OCc2cnnn2CC(=O)Nc2ccc(Cl)cc2)ccc2ccccc12
inactive: [1] 101% | [2] 102% | [3] 101% | [4] 104% | [5] 103% | [6] 89.3% | [7] 104% | [8] 100% | [9] 115% | [10] 109% | [11] 98.6% | [12] 95.2% | [13] 98% | [14] 111% | [15] 99% | [16] 104% | [17] 94.5% | [18] 94.6% | [19] 100% | [20] 101%

COc1ccc(Cn2cc(Cn3c(=O)c(-c4nc5ccccc5[nH]4)cc4ccccc43)nn2)c(OC)c1OC
inactive: [2] 18% | [9] 13.5% | [12] 24.6% | [18] 46.9% | [20] 11.1%
active: [1] 4.71% | [3] 9.29% | [4] 1.94% | [5] -2.19% | [6] -1.1% | [7] 9.33% | [8] -50.1% | [10] -59.6% | [11] 9.91% | [13] 1.9% | [14] -28.4% | [15] 2.39% | [16] 1.99% | [17] -28.6% | [19] -50.3%

— PubChem BioAssay (NCI)
